Calb FLC: C. albicans growth inhibition with fluconazole, primary screen, CaCi-2 strain, Alamar Blue fluorescence; C. albicans CaCi-2 (fluconazole-resistant clinical isolate) + fluconazole, 48 h; growth inhibition, % (test concentration not listed); 0.57% of 300,000 active; AID 1979, 2009;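 active = growth inhibition above about 58% in most replicates, limit read from the data, passing the limit was not always enough; inconclusive = exactly half the replicates above a set limit; inactive = most replicates below a set limit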;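 note: all wells also contain fluconazole at 8 µg/ml as a sub-toxic cotreatment; 0% = median of DMSO wells and 100% = median of geldanamycin control wells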
Beta apoptosis: inhibitors of cytokine-induced beta cell apoptosis, primary screen, luminescence; INS-1E cytokine-induced death, ATP luminescence, 48 h; percent of positive-control rescue, neutral wells zero; protection from apoptosis, % (test concentration not listed); 0.8% of 300,000 active;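 active = Every replicate reaches about 75%, or at least half do and their mean reaches it too, limit read from the data; inconclusive = At least half of replicates reach the limit but their mean does not; inactive = Under half of replicates reach the limit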;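 note: 0% = cytokine-treated negative control wells and 100% = positive control rescue; higher means more ATP so stronger rescue from cytokine killing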
CSC inhib: cancer stem cell viability inhibitors, primary screen, luminescence; cancer stem cell-like cells viability; inhibition, % at 7.5 µM; 1.1% of 300,000 active; in the data active = inhibition above about 75%; inconclusive = no clear call, values can overlap the other calls; tested in HMLE shEcad cells
MPTP inh: mitochondrial permeability transition pore inhibitors, primary screen, biochemical, isolated mouse mitochondria, absorbance. Ca2+ swelling absorbance, 30 min. inhibition, % at 10 µM. 1.4% of 360,000 active. AID 602449, 2012;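 active = inhibition of 50% or more, scaled per plate between neutral and stimulator controls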;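 note: 0% = DMSO wells given calcium and 100% = 1 mM EGTA wells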
Mdm2-MdmX inh: inhibitors of human Mdm2-MdmX association, primary screen, cell-based, luminescence, split luciferase, SaOS-2, uHTS; Protein Mdm4 (Homo sapiens) + E3 ubiquitin-protein ligase Mdm2 (Homo sapiens), …; SaOS-2 split-luciferase Mdm2/MdmX complementation; inhibition, % at 8 µM; 3% of 330,000 active;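 active = inhibition of at least 50% at 8 µM in the primary screen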
Target sequence (O15151 whole entry, looked up): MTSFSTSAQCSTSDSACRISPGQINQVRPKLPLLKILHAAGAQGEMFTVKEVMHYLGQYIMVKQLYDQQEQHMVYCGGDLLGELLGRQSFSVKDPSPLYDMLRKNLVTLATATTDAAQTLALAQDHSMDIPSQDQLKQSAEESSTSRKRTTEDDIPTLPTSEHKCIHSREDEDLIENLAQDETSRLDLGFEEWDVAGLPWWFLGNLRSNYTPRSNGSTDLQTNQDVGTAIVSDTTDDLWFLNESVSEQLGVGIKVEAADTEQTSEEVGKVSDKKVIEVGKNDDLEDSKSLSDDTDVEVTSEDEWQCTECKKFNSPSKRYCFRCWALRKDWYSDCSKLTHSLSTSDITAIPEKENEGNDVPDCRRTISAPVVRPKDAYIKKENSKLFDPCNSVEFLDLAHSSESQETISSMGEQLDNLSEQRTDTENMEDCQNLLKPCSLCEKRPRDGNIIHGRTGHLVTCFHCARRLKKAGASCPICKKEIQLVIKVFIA
Target sequence (Q00987 whole entry, looked up): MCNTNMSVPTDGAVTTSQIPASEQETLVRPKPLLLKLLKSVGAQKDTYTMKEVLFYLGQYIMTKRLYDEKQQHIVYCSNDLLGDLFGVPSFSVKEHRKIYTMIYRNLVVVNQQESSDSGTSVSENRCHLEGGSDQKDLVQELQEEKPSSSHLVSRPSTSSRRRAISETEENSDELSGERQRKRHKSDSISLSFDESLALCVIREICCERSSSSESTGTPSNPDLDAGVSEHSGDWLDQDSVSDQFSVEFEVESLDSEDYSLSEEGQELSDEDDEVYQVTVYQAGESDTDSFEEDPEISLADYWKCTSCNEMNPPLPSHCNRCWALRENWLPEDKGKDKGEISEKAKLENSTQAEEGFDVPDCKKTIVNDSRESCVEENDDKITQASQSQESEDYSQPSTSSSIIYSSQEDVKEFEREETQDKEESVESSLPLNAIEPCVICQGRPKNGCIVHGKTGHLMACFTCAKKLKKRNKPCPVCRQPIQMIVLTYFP
Rh123 counter: fluorescence retest of MPTP screen hits in isolated mitochondria, single concentration | membrane potential, Rhodamine 123 fluorescence | inhibition, % at 10 µM | shares compounds with MPTP inh | 78% of 5,000 active; in the data active = inhibition above about 22%;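 note: 0% = DMSO vehicle and 100% = positive control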
MPTP abs DR: mitochondrial permeability transition pore inhibitors, dose response, biochemical, absorbance, uHTS hits | shares compounds with MPTP inh | isolated mitochondria swelling | IC50, µM | 58% of 780 active | AID 651561, 2012; in the data active = IC50 below about 20 µM
MPTP counter DR: fluorescent counter-screen in isolated mitochondria, dose response, counter-screen for MPTP inhibitor project, biochemical, fluorescence, uHTS hits; 49% of 780 active; shares compounds with MPTP inh; IC50, µM; isolated mitochondria counterscreen, fluorescence read-out; in the data active = IC50 below about 80 µM
The depositor's hits bear a star; u = inconclusive; x = not tested or not shown. Rows were chosen to be rich in hits. Some 4.8% of all compounds tested hit in one or more screens of this group.

SMILES	Calb FLC	Beta apoptosis	CSC inhib	MPTP inh	Mdm2-MdmX inh	Rh123 counter	others
CC(=O)Nc1ccc(NS(=O)(=O)c2cc(-c3cnc(C4CC4)o3)ccc2C)cc1	20	9	17	-2	3	x
CCOC(=O)c1c(-c2cccs2)csc1NC(=O)CC(C)C	12	8	-1	57*	9	-1	MPTP abs DR=>100;MPTP counter DR=>80
COc1cc(OC)cc(C(=O)N[C@H](C(=O)OCC(=O)Nc2sccc2C#N)C(C)C)c1	10	-5	-5	1	14	x
O=C(O)C1c2ccccc2C(=O)N(Cc2ccc(F)cc2)C1c1ccncc1 (stereo not given)	3	-6	-6	0	6	x
O=C(NCc1cccc(Cl)c1)c1cc(COc2ccc3ncccc3c2)on1	u	66	27	105*	20	92*
Cc1cc(O)c(-c2ccno2)cc1Cl	-1	2	7	82*	15	88*
COC(=O)c1[nH]c2ccc(Br)cc2c1NC(=O)CN1CCCCC1CCO (stereo not given)	12	-1	-5	-1	-19	x
CCOc1ccc(-c2nc(N)ncc2-c2ccc(OC)cc2)c(O)c1	-4	-11	9	40	39	x
O=C(Nc1cc(C(F)(F)F)cc(C(F)(F)F)c1)c1ccc(Cn2cc(C(F)(F)F)ccc2=O)cc1	1	53	-9	72*	22	25*
O=C(NCc1ccc(Cl)cc1Cl)Nc1ccccc1	3	6	15	80*	-52	94*
COc1ccccc1C(=O)NC(=S)NNC(=O)c1sc2ccccc2c1Cl	4	12	55	95*	42	-7
Cc1ccc2cc(CN(Cc3ccc(F)cc3)Cc3nnnn3C3CCCC3)c(=O)[nH]c2c1	u	1	21	4	7	x
CC(=O)Nc1ccccc1OCC(=O)c1cc(C)n(Cc2cccs2)c1C	4	111*	37	100*	-9	94*
CC(=O)c1sc(Nc2nc3ccc(F)cc3s2)nc1C	-4	40	27	71*	-89	63*
NS(=O)(=O)c1ccc(CCNc2ncnc3sccc23)cc1	-4	43	1	74*	15	81*
Nc1[nH]n2c(=O)c3c(nc2c1N=Nc1ccccc1)CCCC3	-3	28	x	-1	47	x
CCCCn1c(N)c(-c2nc3ccccc3s2)c2c([N+](=O)[O-])nn(CC)c(=O)c21	23	5	-5	92*	39	-5	MPTP abs DR=20*;MPTP counter DR=18*
CNC(=O)COc1ccccc1C(=O)Nc1ccc2c(c1)oc1ccccc12	26	7	4	12	12	x
NC(=S)n1[nH]c(-c2ccc([N+](=O)[O-])cc2)c(N=Nc2cccc([N+](=O)[O-])c2)c1=O	100*	x	x	108*	x	76*
CCOC(=O)c1cnc2ccc(OC)cc2c1NCc1ccccc1	55	24	x	2	6	x
CCOc1ccc(NC(=S)NNc2ccnc3cc(Cl)ccc23)cc1	-9	2	x	81*	18	63*
COC(=O)c1ccccc1OCCCOc1ccc(C=O)cc1OC	-15	-12	-14	58*	-32	-8	MPTP abs DR=11*;MPTP counter DR=>80
COc1ccc(NC(=O)NC23CC4(C)CC(C)(CC(C)(C4)C2)C3)cc1	-3	3	10	97*	25	48*
COc1ccc(Cl)cc1NC(=S)NCCC(c1ccccc1)c1ccccc1	u	-2	45	67*	43	91*
NS(=O)(=O)c1ccc(CNC(=O)c2ccc(Cl)c([N+](=O)[O-])c2)cc1	-6	-15	-9	2	9	x
Cc1ccc(COC(=O)CCN=C2NS(=O)(=O)c3ccccc32)cc1	3	2	-6	1	16	x
COc1ccc(NC(=S)NCc2ccco2)cc1	-5	0	-8	0	0	x
O=C1CN(C(=O)c2ccccc2)c2ccccc2N1	5	-7	9	-1	-7	x
